Values without a mark were called inactive. The rule behind the calls is not given here.
These compounds were tested against Pantothenate synthetase (Mycobacterium tuberculosis (strain ATCC 25618 / H37Rv)) (UniProt P9WIL5) (assay: Coupled enzyme confirmation of inhibitors against recombinant Mtb PanC (AID 375;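 note: 0% = full reaction with vehicle and 100% = no enzyme background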)). Settings: coupled enzyme assay; at 10 µM, hits give high values.
Sequence of Pantothenate synthetase (Mycobacterium tuberculosis (strain ATCC 25618 / H37Rv)) (P9WIL5 whole entry, looked up): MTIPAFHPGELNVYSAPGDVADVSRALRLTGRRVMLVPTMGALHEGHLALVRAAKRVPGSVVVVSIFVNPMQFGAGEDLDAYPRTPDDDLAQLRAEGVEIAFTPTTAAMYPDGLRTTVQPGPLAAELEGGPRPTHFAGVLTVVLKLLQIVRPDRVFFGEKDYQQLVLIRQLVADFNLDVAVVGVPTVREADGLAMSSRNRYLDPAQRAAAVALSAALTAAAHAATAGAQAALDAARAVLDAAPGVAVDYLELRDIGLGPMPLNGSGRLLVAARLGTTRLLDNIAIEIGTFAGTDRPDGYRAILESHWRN
In the case of CCN(C(=O)c1cccs1)c1nnc(-c2ccncc2)s1, the inhibition is reported as 0%. COc1ccc(-c2n[nH]c(C)c2-c2ccc(Cl)cc2)c(O)c1OC was tested, and the inhibition was 0%. Compound Clc1cccc(N2CCN(Cc3nc(-c4ccccc4)no3)CC2)c1 has an inhibition of 0%. Work on CCOC(=O)c1sc(NC(=O)c2noc3c2CCCC3)c(C(=O)OCC)c1C yielded an inhibition of 0%. Work on COc1ccc(OC)c(S(=O)(=O)Nc2ccc(O)c3ccccc23)c1 yielded an inhibition of 8%. For CC(=O)c1c(C)[nH]c(C(=O)Nc2ccc3c(c2)OCCO3)c1C, the inhibition was 3%. In the case of O=C(O)CCC(=O)c1c[nH]c2ccccc12, the inhibition is reported as 3%. In the case of O=C(Nc1ncnc2sc3c(c12)CCC3)c1ccco1, the inhibition is reported as 0%. CCn1c(=N)n(CC(O)c2ccco2)c2ccccc21 (stereo not given) gave an inhibition of 0%. Cn1c(=O)[nH]c(=O)c2c1nc(Br)n2CCCSc1nc2ccccc2o1 showed an inhibition of 0%. For FC(F)(F)c1nnc2ccc(NCn3nnc4ccccc43)nn12, the inhibition was 3%. CCOC(=O)C1CCCN(C(=O)c2cc3c(=O)n4cccc(C)c4nc3n2C)C1 (stereo not given) was tested, and the inhibition was 0%. CCOc1ccc(-c2nc(S(=O)(=O)c3ccccc3)c(NCc3cccnc3)o2)cc1 was tested, and the inhibition was 0%. CCOc1ccc(NC(=O)CN(C)CC(=O)NC2CCCc3ccccc32)cc1OCC (stereo not given) showed an inhibition of 7%. C=CCn1cc(C(=O)NCCOC)c(=O)c2cc(S(=O)(=O)N(CC)CC)ccc21 was tested, and the inhibition was 0%. Work on O=C(c1cnn2c1NC(c1ccco1)CC2C(F)(F)F)N1CCN(c2cccc(Cl)c2)CC1 (stereo not given) yielded an inhibition of 4%. COC(=O)c1oc2ccc(Br)cc2c1NC(C)=O was tested, and the inhibition was 0%. Cc1ccc(-n2c(=O)c3sccc3n(CC(=O)NCc3ccco3)c2=O)cc1 showed an inhibition of 0%. CCN(C(=O)c1cn(C)c(=O)c2cc(OC)c(OC)cc12)c1ccccc1C was tested, and the inhibition was 6%. CC(C)Sc1nc(N2CCCC2)c2c(c1C#N)CC(C)(C)OC2 showed an inhibition of 0%. With COc1ccc(CCNC(=O)C2=COCCO2)cc1 the inhibition was 0%. O=C(CNC(=O)c1cc2ccccc2o1)NCc1cccs1 was tested, and the inhibition was 0%. CCOC(=O)N1CCN(c2c(NCCN(C)Cc3ccccc3)c(=O)c2=O)CC1 gave an inhibition of 0%. In the case of CC(=O)c1c(C)[nH]c(C(=O)N2CCN(C(=O)c3ccco3)CC2)c1C, the inhibition is reported as 0%. In the case of N#Cc1c(N)c(C(=O)c2ccccc2)n2c1CCCC2, the inhibition is reported as 6%. With CC/C(O)=C(/C#N)c1nnc2n1CCCCC2 the inhibition was 5%. CCCCn1c(SCc2ccc(Cl)cc2)nc2c1c(=O)[nH]c(=O)n2C showed an inhibition of 6%. Compound COc1ccc(C(CNC(=O)c2cc(C)oc2C)N2CCOCC2)cc1 (stereo not given) has an inhibition of 0%. Work on CN(C#N)c1nc(N2CCOCC2)nc(N2CCOCC2)n1 yielded an inhibition of 1%. Compound CCOC(=O)c1ccc(NS(=O)(=O)c2cccc3nsnc23)cc1 has an inhibition of 8%. In the case of COc1ccc(N2CCN(c3nc4c(c(=O)[nH]c(=O)n4C)n3CCCc3ccccc3)CC2)cc1, the inhibition is reported as 13%. Work on Brc1ccc(C2=Nn3c(nnc3-c3ccncc3)SC2)cc1 yielded an inhibition of 0%. For COC(=O)Cc1c(C)nc2nc[nH]n2c1=O, the inhibition was 0%. Compound CCOC(=O)c1sc(NC(=O)CSc2n[nH]c(-c3ccccc3)n2)c(C#N)c1C has an inhibition of 11%. Work on C=CCNC(=O)CN(c1cccc(Br)c1)S(C)(=O)=O yielded an inhibition of 0%. CCOC(=O)c1c(N)nn(C(=O)C(C)C)c1-c1ccccc1 showed an inhibition of 0%. CCOC(=O)CC(=O)c1cc(OC)c(OC)c(OC)c1 gave an inhibition of 0%. CC(=O)N=c1sc(S(N)(=O)=O)nn1C showed an inhibition of 0%. For COCCCN1C(=O)C(=O)/C(=C(/O)c2ccc(OC)cc2)C1c1ccc(O)c(OC)c1 (stereo not given), the inhibition was 0%. Work on Cc1nc2c(C(=O)O)cnn2c(C)c1Cc1ccccc1F yielded an inhibition of 0%.

Reference: PubChem BioAssay
